Rows were chosen to be rich in hits. Some 0.8% of all compounds tested hit in one or more screens of this group.
BAP1 inh: inhibitors of human BAP1 deubiquitinase; Q92560; recombinant BAP1, Ub-AMC hydrolysis fluorescence kinetic; stronger effect = lower value; activity remaining (% of control), % at 20 µM; actives 0.48% (n = 72,000);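 active means activity remaining at or below 50% of control, provided the compound also passes the data quality filters; inactive means the rest, including low values that fail the filters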;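 further: 100% = DMSO wells rate and 0% = substrate alone blank rate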
Target sequence (Q92560 whole entry, looked up): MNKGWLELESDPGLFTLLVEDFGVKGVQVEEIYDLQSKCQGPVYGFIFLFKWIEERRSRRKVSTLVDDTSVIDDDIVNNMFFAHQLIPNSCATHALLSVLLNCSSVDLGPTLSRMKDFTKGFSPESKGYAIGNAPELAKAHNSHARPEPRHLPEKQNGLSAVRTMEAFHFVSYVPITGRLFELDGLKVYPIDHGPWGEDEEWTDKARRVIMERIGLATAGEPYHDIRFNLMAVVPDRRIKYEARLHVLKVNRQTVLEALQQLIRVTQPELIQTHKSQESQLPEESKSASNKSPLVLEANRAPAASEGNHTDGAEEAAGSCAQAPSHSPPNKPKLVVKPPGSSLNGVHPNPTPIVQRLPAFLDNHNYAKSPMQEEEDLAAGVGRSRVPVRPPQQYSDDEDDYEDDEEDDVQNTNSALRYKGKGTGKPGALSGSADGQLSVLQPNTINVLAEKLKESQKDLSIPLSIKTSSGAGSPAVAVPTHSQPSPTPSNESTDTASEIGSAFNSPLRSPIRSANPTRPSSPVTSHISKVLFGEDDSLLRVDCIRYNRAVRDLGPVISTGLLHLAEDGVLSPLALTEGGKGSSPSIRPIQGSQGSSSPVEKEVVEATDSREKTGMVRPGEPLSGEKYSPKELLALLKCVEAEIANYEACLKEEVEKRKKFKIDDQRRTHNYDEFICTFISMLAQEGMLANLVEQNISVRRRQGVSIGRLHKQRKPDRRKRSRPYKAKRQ
CatG inh: blocks human cathepsin G enzyme activity. purified enzyme, AMC-tetrapeptide fluorescence, pooled mixtures. inhibition, % at 5 µM (by protocol). actives 0.2% (n = 62,000). AID 581;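 active means inhibition above 20% in each of the two mixture wells holding the compound; inactive means inhibition of 20% or less in either well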;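 further: 0% = enzyme control without mixture and 100% = blank lacking enzyme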
Candida biofilm: kills Candida albicans biofilms; C. albicans biofilm + clotrimazole, Alamar Blue; inhibition, % at 6 µM; actives 0.14% (n = 85,000); AID 834;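 active means inhibition above 20%; inactive means inhibition below 20%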;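 further: preformed 24 hr biofilms exposed to compound for 48 hr; 0% = biofilm without compound and 100% = blank killed by clotrimazole plus chlorhexidine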
FXIa inh mix: factor XIa (human) inhibition, mixture screen; P03951; purified FXIa, fluorogenic substrate, pooled mixtures; inhibition, % at 5 µM; actives 0.19% (n = 62,000); AID 680;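 further: each value is inhibition by a whole ten-compound pool holding the compound; 0% = enzyme with no mixture and 100% = wells lacking enzyme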
C1s inh: human complement C1s inhibition; purified C1s, fluorogenic AMC substrate, pooled mixtures; actives 0.16% (n = 62,000); AID 538; mean inhibition % of two 10-compound mixtures (stronger effect = higher value), % at 5 µM (by protocol);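 active means inhibition above 20% in each of the two 10-compound mixture wells holding the compound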;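 further: 0% = enzyme wells lacking compound mixture and 100% = no-enzyme blank wells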
FXIIa mix inh: inhibitors of human coagulation factor XIIa, pooled mixtures. actives 0.2% (n = 62,000). inhibition, % at 5 µM. P00748. purified FXIIa, fluorogenic substrate;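 further: 0% = enzyme without compound and 100% = no enzyme blank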
Numbers without * were called inactive; . = no result given. Unless noted, no stated cut-off is given here; in the data, active means inhibition above about 20% (passing the limit was not always enough); inactive means the rest.

SMILES | BAP1 inh | CatG inh | Candida biofilm | FXIa inh mix | C1s inh | FXIIa mix inh
CCn1c(=O)c2cc(C(=O)N3CCN(C(=O)c4ccco4)CC3)sc2c2ccccc21 | 44* | 7 | 16 | -1 | -9 | -1
CCCn1cc(SCC(=O)NCc2ccco2)c2ccccc21 | 93 | -1 | -5 | 1 | -47 | 8
COc1ccc(C(=O)Nc2cc(-c3nn4c(C)nnc4s3)ccc2C)cc1 | 96 | 2 | 8 | 10 | 3 | 3
N#Cc1cn(-c2ccccc2)nc1-c1ccccc1 | 80 | 23 | 6 | 25 | 7 | -2
Cc1noc(N)c1C(=O)Nc1ccc(C(C)(C)C)cc1 | . | . | 5 | . | . | .
COc1cccc(C2NC(=O)NC(C)=C2C(=O)Nc2cccc(C)c2C)c1 (configuration not stated) | 104 | 12 | 6 | 5 | 15 | 21*
Cc1cc(NC(=O)c2cnn3c(C(F)(F)F)cc(-c4ccc(Br)cc4)nc23)no1 | . | . | 6 | . | . | .
O=C(c1ccco1)N1C(=O)c2cccc3cccc1c23 | 80 | 15 | 1 | 4 | 25* | 5
COc1ccc(N2C(=O)C3CCCN3C2c2cccc(C)c2)cc1Cl (configuration not stated) | 98 | 3 | -2 | 3 | -27 | 23*
O=C(CCCn1c(=S)[nH]c2cc3c(cc2c1=O)OCO3)N1CCN(c2ccccc2F)CC1 | 63 | -1 | 4 | 0 | 3 | 9
CCOc1ccc(-c2nc(C#N)c(N3CCCCCC3)o2)cc1 | . | -6 | 21* | -5 | -65 | 1
COc1ccccc1-c1c(C#N)c(SCC(=O)N2CCCC2)nc(C)c1C(N)=O | . | 25* | 4 | 7 | 11 | -18
Cc1c(NC(=O)C2Cc3ccccc3CN2C(=O)c2ccco2)c(=O)n(-c2ccccc2)n1C (configuration not stated) | 116 | 14 | 2 | 7 | 21* | -9
O=C(c1nn2cccnc2c1Cl)N1CCN(c2ccccc2)CC1 | 89 | 5 | 10 | 4 | 14 | -16
CC(Oc1cccc2c1OC(C)(C)C2)C(=O)O (configuration not stated) | . | . | -2 | . | . | .
O=C(NCCc1ccccc1)C1CCN(S(=O)(=O)c2cccnc2)CC1 | 95 | -1 | 22* | -12 | -18 | -2
Nc1nc(Cn2nnc(-c3ccccc3F)n2)nc(N2CCOCC2)n1 | 79 | 4 | . | -1 | 0 | 5
C=CCNC(=O)c1ccc(Cl)cc1Cl | 101 | 14 | 1 | 25* | 14 | -21
Cc1nc(N2CCN(c3ccccc3)CC2)nc2c1C(=O)CC(C)C2 (configuration not stated) | 86 | -8 | -1 | -12 | -9 | 4
CCOc1ccc(-c2nc(C#N)c(N3CCN(C)CC3)o2)cc1 | . | 3 | -9 | 10 | -1 | 12
CCC(C)(C)NC(=O)C(c1ccc(OC)cc1)N(Cc1cccs1)C(=O)CCC(=O)Nc1cc(C)on1 (configuration not stated) | . | . | 4 | . | . | .
Cc1ccc(OCc2nn3c(-c4ccco4)nnc3s2)cc1 | 91 | -3 | 1 | 6 | -4 | 7
CCOC(=O)C(NC(C)=O)(Nc1ccc(S(=O)(=O)Nc2cc(C)nc(C)n2)cc1)C(F)(F)F (configuration not stated) | 107 | 29 | 1 | 2 | 14 | 0
COC(=O)CSc1nnc(CNC(=O)Cc2ccccc2)n1C | 97 | 3 | 3 | 26* | -4 | 9
Cn1c(=O)oc2cc(S(=O)(=O)Nc3ccc4c(c3)OCO4)ccc21 | 98 | 6 | -4 | 7 | 15 | 45*
SMILES | BAP1 inh | CatG inh | Candida biofilm | FXIa inh mix | C1s inh | FXIIa mix inh
O=C(Nc1ccc(Oc2ccccc2)cc1)C1CCCO1 (configuration not stated) | 96 | -5 | 11 | -1 | -12 | 10
CCCCCn1c(NC2CCCCC2)nc2c1c(=O)[nH]c(=O)n2C | 92 | -3 | . | -4 | 0 | -1
CCOC(=O)C(C)On1c(SC(C)C(=O)OCC)nc2ccccc2c1=O (configuration not stated) | 76 | 1 | 10 | 12 | -7 | 49*
CO[C@H]1C=CO[C@@]2(C)Oc3c(C)c(O)c4c(O)c(c(C=NN5CCN(C)CC5)c(O)c4c3C2=O)NC(=O)C(C)=CC=C[C@H](C)[C@H](O)[C@@H](C)[C@@H](O)[C@@H](C)[C@H](OC(C)=O)[C@@H]1C | 104 | 0 | 30* | 10 | 1 | 15
COc1ccc(CCNC(=O)c2cc(-c3ccccc3)on2)cc1OC | 90 | 9 | 3 | 7 | 7 | 47*
O=C(CCCN1C(=O)CCC1=O)Nc1ccc2c(c1)OCO2 | 62 | 8 | 0 | 5 | -3 | 0
c1ccc(-c2csc3ncn4cnnc4c23)cc1 | 97 | -2 | 4 | 5 | -2 | 5
Cc1cc(C)c2cc(CN(Cc3ccc4c(c3)OCO4)Cc3nnnn3Cc3ccco3)c(=O)[nH]c2c1 | 148 | -5 | . | 3 | -30 | -1
Cn1c(=O)n(C)c2cc(C(N)=O)ccc21 | 74 | 14 | 1 | 2 | 16 | 32*
COc1ccc(C=NCCCN2CCOCC2)cc1 | 79 | . | 6 | . | . | .
O=C(CCCN=C1NS(=O)(=O)c2ccccc21)OCC(=O)N1CCc2ccccc21 | 79 | 8 | 9 | 7 | 10 | -16
CCS(=O)(=O)N1CCCC(C(=O)NC2CCC(C)CC2)C1 (configuration not stated) | 95 | 8 | -3 | 4 | 13 | 6
CS(=O)(=O)NCc1csc(-c2ccccc2)n1 | 98 | 6 | 5 | 9 | -4 | 9
O=C(c1ccc(OCCN2CCCCC2)cc1)c1c(-c2ccc(O)cc2)sc2cc(O)ccc12 | 74 | . | . | . | . | .
CCOC(=O)C1CCN(C(=O)CSc2ccccc2)CC1 | 98 | 13 | 4 | 6 | 65* | 6
CN1CCN(CCCNC(=O)Cn2nc(-c3ccccc3)ccc2=O)CC1 | 105 | 54 | 2 | 14 | 27 | 7
Brc1ccccc1OCc1nc2ccccc2[nH]1 | 65 | . | . | . | . | .
CCN1CCN(c2cc3c(cc2F)c(=O)c(C(=O)O)cn3C2CC2)CC1 | 143 | -3 | 24* | 2 | -5 | -2
CC(C)CCOP(=O)(c1ccc(N(C)C)cc1)C(O)c1ccccn1 (configuration not stated) | 103 | 7 | 3 | -1 | -1 | 5
Cc1[nH]nc2ncc(C(=O)c3ccccc3O)cc12 | . | -3 | 8 | 5 | -2 | 12
[N-]=[N+]=CC(=O)CNC(=O)[C@@H](Cc1ccccc1)N1C(=O)c2ccccc2C1=O | 101 | 13 | 2 | 0 | 12 | 7
Cc1ccc(S(=O)(=O)N2CCN(C(=O)N3CCOCC3)C2C(C)C)cc1 (configuration not stated) | 95 | 1 | 5 | -8 | -23 | 10
OCCCc1nc2n(n1)C(c1ccccc1)C=C(c1ccccc1)N2 (configuration not stated) | 94 | -3 | 3 | 5 | -59 | 9
O=C(Oc1ccc(N2C(=O)CCC2=O)cc1)c1ccco1 | 126 | 1 | 3 | -1 | 1 | 4
COc1ccc(Cl)cc1NC(=O)CCN1CCN(C)CC1 | . | . | 2 | . | . | .
CCn1cc(C(=O)O)c(=O)c2cc(F)c(N3CCNCC3)nc21 | 106 | 10 | 22* | 8 | 13 | -11
Cc1onc(-c2ccccc2)c1C(=O)OCC(=O)Nc1ccc2c(c1)OCO2 | 108 | 10 | 0 | 6 | 20 | 2
O=C(Oc1ccc(-n2cnnn2)cc1)c1ccco1 | 93 | 11 | 4 | 7 | 31* | 3
